Assay results taken from PubChem BioAssay (NCI).
The panel holds about 83,000 compounds, 20% with a hit somewhere; the sample as a whole holds those more often.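 Single-concentration screen, 48 h exposure, 96-well plates. Endpoint: percent growth. Below 10 = active.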 Unmarked numbers belong to inactive results. Activity calls are given as the source filed them.

Columns and labels:
Assay in all cases: NCI-60 one-dose screen, 48 h (100 = growth as untreated, 0 = no growth, -100 = all killed)
Conditions in all cases: 10 µM unless noted
[1] = system: SK-MEL-2 melanoma
[2] = system: EKVX NSCLC
[3] = system: SN12C renal
[4] = system: UO-31 renal
[5] = system: TK-10 renal
[6] = system: ACHN renal
[7] = system: CAKI-1 renal
[8] = system: A498 renal
[9] = system: CCRF-CEM leukemia
[10] = system: MOLT-4 leukemia
[11] = system: SR leukemia
[12] = system: RPMI-8226 leukemia
[13] = system: OVCAR-8 ovarian
[14] = system: OVCAR-5 ovarian
[15] = system: OVCAR-4 ovarian
[16] = system: SK-OV-3 ovarian
[17] = system: IGROV1 ovarian
[18] = system: OVCAR-3 ovarian
[19] = system: HS 578T breast
[20] = system: NCI/ADR-RES ovarian

| SMILES | growth [1] | growth [2] | growth [3] | growth [4] | growth [5] | growth [6] | growth [7] | growth [8] | growth [9] | growth [10] | growth [11] | growth [12] | growth [13] | growth [14] | growth [15] | growth [16] | growth [17] | growth [18] | growth [19] | growth [20] |
| --- | --- | --- | --- | --- | --- | --- | --- | --- | --- | --- | --- | --- | --- | --- | --- | --- | --- | --- | --- | --- |
| CCS(=O)(=O)N1CCCC(C(=O)Nc2nc3ccc(NC(=O)c4ccc(F)c(OC)c4F)cc3s2)C1 (stereo not given) | 61.1% | 46.8% | 83.7% | 54.5% | 83.8% | 63.5% | 57.6% | 87.9% | 29.5% | 9.19% (active) | 27.8% | 30.4% | 57.7% | 101% | 39.4% | 70.2% | 80.9% | 62.3% | 47.6% | 52% |
| Cn1cc(-c2cc(N)n3nc(-c4c[nH]c5ccccc45)cc3n2)c2cccnc21 | 64.5% | 85.6% | 12.4% | 12.2% | 92% | 3.49% (active) | 23.9% | 129% | -21.5% (active) | -29.4% (active) | -32.9% (active) | -28.5% (active) | 27.5% | 30.2% | 28.4% | 89.9% | 28.1% | 12.6% | 82.7% | 27.7% |
| O=C(COc1ccc(NC(=O)Nc2ccccc2)cc1)N=Nc1c(O)[nH]c2ccc([N+](=O)[O-])cc12 | -69.2% (active) | 73.5% | 9.08% (active) | 80.2% | 116% | 96.2% | 78.4% | 133% | 18.4% | 3.7% (active) | 19.1% | 53.9% | -30.5% (active) | 61.2% | 7.38% (active) | 56.7% | 22.5% | -76.9% (active) | -8.84% (active) | 113% |
| CN(C)c1nc(NCCNS(=O)(=O)c2ccc(C(=O)/C=C/c3ccc(Cl)cc3)cc2)nc(Nc2ccc(F)cc2)n1 | -56.5% (active) | 2.04% (active) | -97.7% (active) | 5.91% (active) | -16.9% (active) | -24.9% (active) | -23.3% (active) | 9.56% (active) | 5.38% (active) | -12.2% (active) | -41.1% (active) | -17.6% (active) | -73.5% (active) | -67% (active) | -28.3% (active) | 26% | -49.6% (active) | -94.8% (active) | 25.8% | -83.5% (active) |
| Cn1cc(-c2cc3nc(-c4cn(C)c5ncc(Br)cc45)cc(N)n3n2)c2cc(Cl)ccc21 | -76% (active) | -71.1% (active) | -87.9% (active) | -87.8% (active) | -94.9% (active) | -100% (active) | -71.7% (active) | -1.96% (active) | -37.4% (active) | -47.5% (active) | -28.1% (active) | -4.61% (active) | -54.4% (active) | -81.4% (active) | -59.4% (active) | -69.2% (active) | -73.1% (active) | -54.4% (active) | -36.1% (active) | -58.4% (active) |
| CCCCSc1nc(Nc2ccc(C(C)=O)cc2)c(C#N)c(-c2ccc(OC)cc2)n1 | 114% | 65.1% | 27.9% | 14.5% | -3.09% (active) | 2.58% (active) | 34% | 59.7% | 100% | 88% | 70.9% | 91% | 27.5% | 57.9% | -45.4% (active) | 106% | 38.5% | 20.8% | 66.1% | 58.1% |
| CN(C)CCOc1ccc(C(=O)C2[C@H](c3ccc(Cl)cc3)[C@@H](c3ccccc3)NC23C(=O)Nc2ccccc23)cc1 (stereo not given in full) | 112% | 77.2% | 69.1% | 59% | 117% | 88.3% | 58% | 112% | 86.3% | -32.8% (active) | -18% (active) | 49.7% | 88.1% | 85.8% | 70.6% | 121% | 80.2% | 73.2% | 77.4% | 86.4% |
| CC12CC[C@@H]3[C@]4(C)COC(c5cn[nH]c5-c5cccc(Cl)c5)O[C@@H]4CC[C@@]3(C)[C@@H]1CC(C1=CCOC1=O)O2 (stereo not given in full) | 42.4% | 26% | 47.9% | 16.4% | 45.9% | 31.3% | 45.6% | 73.6% | 25.5% | 12.4% | 29.7% | 13.8% | 38.7% | 61.7% | 29.1% | 62.4% | 49.8% | 44.5% | 46.8% | 31.1% |
| COc1ccc(C(=O)/C=C/c2ccc(OCc3ccccc3)c(OC)c2)cc1OC | 72.7% | 80.4% | 1.82% (active) | 31.4% | 62.7% | 38.3% | 38.8% | 102% | 9.36% (active) | 9.48% (active) | 8.91% (active) | 9.53% (active) | -1.43% (active) | 4.82% (active) | 25.6% | 83.5% | 23.3% | 25.8% | 75.5% | 19.7% |
| CN1C(=O)/C(=C/c2ccc(C(=O)Nc3ncc(Cc4ccc(Cl)cc4Cl)s3)cc2)SC1=S | 19.7% | 63% | 36.1% | 40.4% | 71.4% | 31.3% | 30.1% | 87.6% | 40.2% | 31.1% | 28.8% | 36.3% | 39.3% | 46.3% | 53.6% | 53.3% | 47.2% | 12.9% | 44.3% | -11.8% (active) |
| Cn1cc(-c2cc(N)n3nc(-c4cn(C)c5ccc(Cl)cc45)cc3n2)c2ccccc21 | 114% | 104% | 108% | 107% | 79.3% | 100% | 95.4% | 101% | 115% | 104% | 99.7% | 109% | 104% | 108% | 111% | 105% | 111% | 122% | 113% | 105% |
| CN(C)CCCNC(=O)c1cc(NC(=O)c2cc(NC(=O)c3ccc(/C=C/c4ccccc4)cc3)cn2C)cn1C | 60.6% | 66.9% | 49.3% | 66.6% | 83.7% | 40.3% | 34.7% | 103% | 22.9% | -5.97% (active) | -30.3% (active) | -0.0203% (active) | 35.7% | 105% | 58.4% | 88.7% | 78.3% | 51.6% | 94.6% | 91.6% |
| C#CCOc1ccc(/C=N/Nc2nc(-c3ccc(Cl)cc3)cs2)cc1OC | 38% | 59.5% | 67.7% | 52.5% | 131% | 68.6% | 52.6% | 69.8% | 36.2% | 21.7% | 22.2% | 38.5% | 51.7% | 86.9% | 54.2% | 88.2% | 88.1% | 69.1% | 81.1% | 46% |
| CC(/C=C1\SC(=S)N(CCCC(=O)NC(CC(C)C)C(=O)O)C1=O)=C\c1ccccc1 (stereo not given) | 101% | 101% | 90.2% | 64.4% | 131% | 54.1% | 79.5% | 145% | 89.7% | 54.9% | 101% | 77.6% | 87.5% | 111% | 99.8% | 106% | 109% | 91.3% | 97.5% | 94.1% |
| COC1=C[C@]23CCC(=O)N2CCc2cc4c(cc2[C@@H]3[C@@H]1OC(=O)[C@H](C)O)OCO4 | 58.5% | 43% | 57.8% | 26.4% | 47.7% | 5.84% (active) | 15% | -9.89% (active) | 1.16% (active) | 2.59% (active) | -11.9% (active) | -17.9% (active) | 29.1% | 46.4% | 13.1% | 23.5% | 20% | -2.32% (active) | 53.9% | 74.6% |
